Screening results from PubChem BioAssay.
RE007 growth inh – less growth of the S. pombe RE007 Vpr strain | Potency, µM (top dose mostly 92.2 µM), for inactives: top-dose activity change, negative = less growth, hits mostly inhibitors | S. pombe RE007 Vpr strain, BacTiter-Glo ATP luminescence, 24 h | 360,000 compounds, 0.21% hits; active means well fitted falling curve with a large enough effect; inconclusive means small, poorly fitted or top-dose-only effect; inactive means no such curve, though single readings can be large or run the other way; further: potency means the concentration at half of the fitted maximal effect; on the % scale 0 is the no-effect control and ±100 the full control effect; nearly all actives have a fitted effect of over 50% in size
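Fission yeast RE007 carrying one integrated HIV-1 vpr copy, seeded at OD 0.01 in PMG+AL medium with 23 nL pinned compound. Grown 24 h at 30 degrees; viability read by BacTiter-Glo luminescence after 5 min.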
LmPK inhibitor – blocks Leishmania mexicana pyruvate kinase activity. Q27686. purified LmPK, Kinase-Glo ATP luminescence, 1 h. Potency, µM (titrated, usually from 57.5 µM), without a hit: at the highest dose activity change, negative = inhibition, usual class: inhibitors. 290,000 compounds, 0.37% hits; further: potency means the concentration at half of the fitted maximal effect; on the % scale 0 is the no-effect control and ±100 the full control effect
Target sequence (Q27686 whole entry, looked up): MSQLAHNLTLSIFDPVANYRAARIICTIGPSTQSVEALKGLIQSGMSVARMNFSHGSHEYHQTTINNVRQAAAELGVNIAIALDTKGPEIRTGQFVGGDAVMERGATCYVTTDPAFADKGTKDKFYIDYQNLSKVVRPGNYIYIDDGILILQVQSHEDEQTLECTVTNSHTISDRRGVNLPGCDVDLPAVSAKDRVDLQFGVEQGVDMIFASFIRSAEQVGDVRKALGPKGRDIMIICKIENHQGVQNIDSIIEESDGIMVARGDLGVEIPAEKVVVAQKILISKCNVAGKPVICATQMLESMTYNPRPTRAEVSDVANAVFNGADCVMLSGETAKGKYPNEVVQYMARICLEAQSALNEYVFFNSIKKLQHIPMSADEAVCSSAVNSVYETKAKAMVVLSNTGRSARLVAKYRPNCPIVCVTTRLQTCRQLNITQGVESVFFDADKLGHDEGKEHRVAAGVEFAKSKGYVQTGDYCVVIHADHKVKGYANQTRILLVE
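Purified LmPK (0.1 nM) converted ADP (0.1 mM) to ATP with PEP (0.5 mM) in imidazole buffer pH 7.2 with KCl and MgCl2, 1 h at room temperature. ATP was read by Kinase-Glo luminescence; data normalized to uninhibited and no-enzyme controls.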
CHX counter – affects cycloheximide protein synthesis inhibition readout, counter-screen | cell reporter, cycloheximide protein synthesis inhibition counterscreen | max response, % | 300,000 compounds, 12% hits | AID 2314; in the data active means max response mostly above about 13%, no sharp cut-off; inactive means mostly below about 14%; further: read at 38.3 µM for the half of the compounds with a filed dose; 0% is about no effect
Giardia FBPA inh – blocks Giardia fructose-bisphosphate aldolase activity | purified Giardia FBPA | Potency, µM (top dose mostly 59.6 µM), inactives show at the highest dose activity, negative = inhibition, actives largely listed as inhibitors | 290,000 compounds, 0.71% hits | AID 2451; further: potency means the concentration at half of the fitted maximal effect; on the % scale 0 is the no-effect control and ±100 the full control effect; nearly all actives have a fitted effect of over 55% in size
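40 nM FBPA preincubated 10 min at RT with compound (up to 57.5 uM final), then substrate plus GAPDH/TPI/NAD/arsenate coupling and diaphorase/resazurin added. Fluorescence read after 20 min at RT, 525/598 nm.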
Shiga inhibitor – Shiga toxin inhibition. Vero cells, Shiga toxin protein synthesis inhibition reporter. inhibition, % at 38.7 µM. 290,000 compounds, 9.2% hits. AID 2315; in the data active means inhibition mostly above about 28%, no sharp cut-off; inactive means mostly below about 43%; further: 0% is about no effect
TbPYK inhibitor – T. brucei pyruvate kinase inhibition; Potency, µM (series often up to 76.8 µM), for inactives: at the top dose activity, negative = inhibition, hits mostly inhibitors; 410,000 compounds, 0.12% hits; TbPYK enzyme, Kinase-Glo Plus ATP luminescence, 45 min; Q57TT1; further: potency means the concentration at half of the fitted maximal effect; on the % scale 0 is the no-effect control and ±100 the full control effect; nearly all actives have a fitted effect of over 50% in size
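T. brucei PYK with substrate was exposed to pin-transferred compounds across a concentration series, then started with 130 uM ADP (final). After 45 min at room temperature, Kinase-Glo Plus luminescence was read, normalized and curve-fitted.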
An asterisk follows results filed as active; ? = inconclusive; · = no result given; + = active, no number; [ ] = remark or other dose. The sample as a whole holds a higher share of hits than the screen did. Unless noted, the call rests on the fitted dose curve; in most records, active means well fitted curve in the direction sought with a large enough effect; inconclusive means small, poorly fitted or top-dose-only effect, or another doubt; inactive means no such curve, though single readings can be large; an effect the other way counts as inactive or inconclusive.

SMILES	RE007 growth inh	LmPK inhibitor	CHX counter	Giardia FBPA inh	Shiga inhibitor	TbPYK inhibitor
Cc1ccc2oc(-c3ccccc3)c(C(=O)O)c(=O)c2c1	?	-4%	44*	-1%	80*	2%
O=C(O)C(=O)Nc1nc(-c2ccc3c(c2)OCCO3)cs1	-12%	-11%	14*	6%	26*	-15%
Cc1ccc(NC(=O)OCc2ccccc2S(C)=O)cc1 (configuration not stated)	-2%	11%	30*	3%	38	0%
COC(=O)[C@H](Cc1ccccc1)NC(=O)C/C=C\[C@@H](C)[C@@H](CO)OC	·	·	·	-1%[12.9 µM]	·	·
COc1ccc(NC(=O)COC(=O)CNS(=O)(=O)c2ccccc2)cc1OC	-13%	8%	1	0%	1	-1%
CNC(=O)c1ccc(-c2ccc(OC)cc2)s1	0%	-15%	26*	0%	78*	-1%
CNC(=O)[C@H](Cc1c[nH]c2ccccc12)NC(=O)[C@@H](CC(=O)NO)CC(C)C	·	·	·	·	·	1%
O=C(Nc1cccc(F)c1)Nc1cccc(Cl)c1	-7%	-2%	28*	6%	·	-1%
COCC1CCCCN1C(=O)c1cccc(OC2CCN(C(=O)C3CC3)CC2)c1 (configuration not stated)	11%	-10%	50*	·	81*	28%
CCc1ccc(CNC(=O)C2CCN(C(=O)c3ccc(-n4c(C)cc5ccccc54)s3)CC2)cc1	·	·	·	·	·	1%
CC(C)(C)C(=O)OCc1cn(-c2ccccc2)nn1	-1%	-3%	30*	0%	59*	-3%
O=C(Nc1ccc(N2CCOCC2)c([N+](=O)[O-])c1)c1ccco1	4%	-3%	20*	-20%	70*	-4%
COc1ccc(C(C)NS(=O)(=O)Cc2ccccc2)cc1 (configuration not stated)	2%	0%	16	11%	50	-11%
CCn1ccnc1CNC(=O)c1cc(COc2ccc(F)cc2F)on1	-18%	0%	5	-3%	23	-3%
Cc1ccc(-c2cc(=O)c3cc(Cl)ccc3[nH]2)cc1	·	-4%	26*	0%[89.2 µM]	39*	·
O=C(O)c1cc(-n2[nH]c(=O)c3ccccc3c2=O)ccc1Cl	11%	3%	44*	4%	148*	2%
CCC[C@@H]1C[C@@]1(CCC)C(NC(=O)c1ccccc1)c1cccc(Cl)c1 (some centres not stated)	·	·	·	5%	·	·
COc1ccccc1Nc1nc(N)nc(-c2cc3ccccc3o2)n1	-1%	3%	33*	-1%	+	-5%
Cc1ccn(CC(=O)N2CCCC(N3CCN(c4cccc(C(F)(F)F)c4)CC3)C2)n1 (configuration not stated)	-9%	·	·	·	·	-2%
COc1ccccc1-c1nnc(NC(C)=O)s1	-30%	1%	38*	3%	49*	11%
CCCCN1C(C)=CC(=C2C(=O)c3ccccc3C2=O)C=C1C	-8%	-2%	10	-3%	45	-6%
Cc1cccc(C(=O)O/N=C(\N)c2cccc([N+](=O)[O-])c2)c1	-16%	-1%	53*	-4%	99*	2%
Clc1ccc2nc(-c3ccc4c(c3)OCO4)cn2c1	?	?	35*	-27%	76*	-7%
COc1cccc(NS(=O)(=O)NC(=O)c2c(C)[nH]c3ccccc23)c1	-4%	6%	31*	3%	30*	5%
CCc1ccn2cc(-c3cc(-c4ccccc4)no3)nc2c1	-18%	16µM*	37*	-7%	23	-7%
SMILES	RE007 growth inh	LmPK inhibitor	CHX counter	Giardia FBPA inh	Shiga inhibitor	TbPYK inhibitor
COc1ccccc1N=c1oc2cc(O)ccc2cc1C(N)=O	8.9µM*	-16%	14*	10%	19	-3%
CC(=O)c1c(C)[nH]c(C(=O)OCC(=O)c2c[nH]c3ccccc23)c1C	-8%	·	·	·	·	-3%
Cc1ccc(C(=O)N(C)c2ccc(OCC(=O)N3c4ccc(C)cc4C4CN(C)CCC43)cc2)cc1 (configuration not stated)	1%	6%	37*	-6%	51	-2%
COc1ccc(Nc2oc(/C=C/c3cc(OC)c(OC)c(OC)c3)nc2C#N)cc1	·	·	·	·	·	-3%
CCOC(=O)Cn1c(=O)n(C2CCCCC2)c2nc(-c3ccc(C(C)C)cc3)nc(C(N)=O)c21	·	·	·	·	·	-2%
C/C(=N\N1CCCCCC1)c1c(O)n(-c2ccc(C)cc2)c(=O)[nH]c1=O	15%	2%	43*	0%	+	-8%
CC(C)c1onc(C(=O)NCc2ccccn2)c1[N+](=O)[O-]	11%	-2%	10	1%	-4	1%
CCOC(=O)[C@]12CCCC=C1N(Cc1cccc3ccccc13)C(=O)[C@H](CC(=O)N1CCSCC1)C2	-3%	·	·	·	·	-4%
COc1ccc(-c2nc3cc(C)ccn3c2NCc2ccc3c(c2)OCO3)cc1	-22%	1%	27*	-9%	133*	0%
C/C(=N\Nc1ccc(Cl)c(C(=O)O)c1)c1cccc([N+](=O)[O-])c1	4%	-11%	80*	-9%	159*	-9%
COc1cccc(C2CC(c3ccc(NS(C)(=O)=O)cc3)=NN2C(=O)c2ccccc2)c1OC (configuration not stated)	-24%	0%[11.5 µM]	51*	-6%	134*	4%
COCCCNC(=O)CCCOc1ccccc1	5%	15%	31*	2%	26	-7%
COc1ccccc1S(=O)(=O)N[C@@H]1CC[C@@H](CCn2cc(C3CC3)nn2)O[C@@H]1CO	0%	·	·	·	·	·
Cc1nn(-c2ccc(N3CCCCC3)nn2)c(C)c1CCC(=O)Nc1cccc(F)c1	-7%	1%	44*	30%	84*	1%
CCN(CC)C(=O)C(=O)Nc1ccc(F)c(Cl)c1	3%	-18%	28*	6%	88*	1%
Cc1ccc(CN2CCCn3nc(C(=O)NCc4ccc(OC(C)C)cc4)cc3C2=O)cc1	·	·	·	·	·	1%
CSc1ncccc1C(=O)OCc1ccc(COC(=O)c2cccnc2SC)cc1	·	2%	-6	4%	-5	·
O=C(CSc1n[nH]c(-c2ccccc2O)n1)N1CCCc2ccccc21	-3%	-2%	-4	0%	-6	3%
Cc1cc(C)nc(NC(=O)/C=C/c2ccc(Cl)cc2Cl)c1	?	-2%	41*	1%	81*	-8%
O=C(c1ccccc1)N1CCN(CC(O)COc2cccc3ccccc23)CC1 (configuration not stated)	2%	8%	-1	-21%	·	-2%
Cc1cc(NC(=NC2CC2)c2ccccc2F)n(-c2ccccc2)n1	-5%	-4%	-1	-4%	-13	-3%
O=C1c2ccccc2C(=O)c2c(O)ccc(O)c21	·	·	·	-26%	·	·
C=CCN1C=CC(=O)CC1	2%	-6%	-8	9%	-3	1%
CCc1ccc(NC(=O)C2CCCN(S(=O)(=O)c3cccc4cccnc34)C2)cc1 (configuration not stated)	·	·	·	·	·	1%
C=CCc1c(C)[nH]c2c(OC)cccc2c1=S	0%	2µM*	-3	-27%	-6	?
CC(C)(C)c1ccc(O)c(N=Cc2cc(Br)ccc2O)c1	-5%	-1%	20*	-5%	31*	?
